# Data taken from PubChem BioAssay AID626 (Vanderbilt High Throughput Screening Facility, 2007).
# The campaign covered roughly 64,000 compounds. About 1,900 (3%) were called active.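 Rule for the calls: active = fluorescence rise, raw or as B-score row- and column-corrected plate score, outside the 99.7% band of its plate's samples, either direction; inactive = the rest.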 The list comes from a sample in which actives are over-represented; it also holds similar structures and randomly drawn compounds.
# Tested on: Muscarinic acetylcholine receptor M1
# Assay: direct activation of M1 receptor calcium signal – CHO-M1 cells, Fluo-4 calcium, agonist mode, primary screen (AID 626)
# Settings: Fluo-4 calcium fluorescence, at 10 µM, active compounds read high
row,Structure (SMILES),B-score
1,COc1ccccc1Oc1ccc(S(=O)(=O)Nc2cccnc2)cc1,14.6 (active)
2,N#CC1=C(N)C(C#N)(C#N)[C@H](c2ccsc2)[C@H]2COCC=C12,3.35 (active)
3,O=S(=O)(N1CCOCC1)N1CCN(c2ccccc2F)CC1,0.0546 (inactive)
4,O=C(O)c1ccc(COCC(F)(F)F)cc1,3 (active)
5,CC1(C)CC(CCC(=O)Nc2ccccc2Cl)C(=O)O1 (stereo unspecified),0.285 (inactive)
6,Cc1cc(=O)n2nc(N3CCCC(C(=O)NCCC4=CCCCC4)C3)sc2n1 (stereo unspecified),-0.152 (inactive)
7,Cc1ccc(F)cc1NC(=O)c1ccc2c(c1)OCO2,0.368 (inactive)
8,O=C(NCCSc1ccccc1)c1ccco1,0.47 (inactive)
9,O=C(Nc1ccc(Cl)cc1)c1ccsn1,-0.00233 (inactive)
10,O=C(c1cccc(C(=O)N2CCN(c3ccc(F)cc3)CC2)c1)N1CCN(c2ccc(F)cc2)CC1,3.5 (active)
11,COCCn1c(-c2ccc(OC)c(OC)c2)nc2ccccc21,0.157 (inactive)
12,CCOC(=O)c1cc(-c2ccc(Cl)s2)nc2c1c(C)nn2C,0.0112 (inactive)
13,O=C(NCCC1=CCCCC1)C1CCN(Cc2cnn(-c3ccccc3)c2-n2cccc2)CC1,3.61 (active)
14,CCN1C(=O)CS/C1=N\c1nccs1,0.514 (inactive)
15,O=C(c1ccccc1)N1CCN(C(=O)N2CCCCC2)CC1,-0.157 (inactive)
16,N#CCCN1CCN(S(=O)(=O)c2ccc(S(=O)(=O)N3CCCC3)cc2)CC1,0.0676 (inactive)
17,COc1ccccc1N1CCN(C(=O)c2cc(-c3ccc(Br)cc3)on2)CC1,-0.734 (inactive)
18,CC(=O)Nc1ccc(S(=O)(=O)N2CCN(CCCOc3cc(C)ccc3C)CC2)cc1,-0.692 (inactive)
19,Cc1ccc(-c2c3c(=O)n(C)c(=O)n(C)c3cn2-c2ccccc2O)cc1,0.252 (inactive)
20,Cc1cccc2cc(C#N)c(N3CCCC3)nc12,1.26 (inactive)
21,O=C(Nc1c(-c2ccccc2)nc2c(Br)cc(Br)cn12)c1ccco1,1.35 (inactive)

row,Structure (SMILES),B-score
1,CCOC(=O)C1CCCN(C(=O)c2ccc(CS(=O)(=O)c3ccc(Br)cc3)o2)C1 (stereo unspecified),-2.11 (active)
2,COc1ccccc1N1CCN(C(=O)c2cn(-c3ccccc3)nc2-c2cccnc2)CC1,5.33 (active)
3,CCCCCNC(=O)Cc1ccc(OC)cc1,1.29 (inactive)
4,CCOc1cccc(=O)c2c(C)n(CC3CCCO3)c(C)c12 (stereo unspecified),-0.504 (inactive)
5,COc1ccc(CCNC(=O)C2CCN(c3nn4c(=O)cc(C)nc4s3)CC2)cc1OC,4.73 (active)
6,CC(C)n1c(SCC(=O)Nc2ccccc2N2CCCCC2)nc2c1c(=O)n(C)c(=O)n2C,0.367 (inactive)
7,O=C(Nc1ccc2c(c1)OCCO2)c1ccncc1,-0.637 (inactive)
8,Clc1cccc(-c2nc3nc4ccccc4nc3n2Cc2ccco2)c1,2.1 (inactive)
9,COc1ccc(C(c2nnnn2C2CCCCC2)N2CCN(c3ccccc3F)CC2)cc1 (stereo unspecified),-0.721 (inactive)
10,CC1(C)CC(=O)C(C=NCCC2=CCCCC2)=C(O)C1,0.836 (inactive)
11,CC(=O)Nc1cccc(Oc2cc(C#N)c(C#N)cc2N2CCOCC2)c1,0.0039 (inactive)
12,O=C(NCc1cn2ccsc2n1)Nc1cccc(Cl)c1,-0.0716 (inactive)
13,COc1ccc(NC(C)=O)cc1NC(=O)CN1CCN(C2c3ccccc3-c3ccccc32)CC1,0.8 (inactive)
14,O=C1c2ccccc2C(Nc2ccc3c(c2)OCCO3)N1Cc1ccco1 (stereo unspecified),0.847 (inactive)
15,CCC(C)NC(=O)C1CCC(=O)N1Cc1ccc(C)cc1 (stereo unspecified),-0.196 (inactive)
16,Cc1nc2ccc(S(=O)(=O)NC(C(=O)N3CCCCCC3)C(C)C)cc2s1 (stereo unspecified),0.688 (inactive)
17,O=C(CSc1nnc(-c2ccco2)n1-c1ccccc1)NCCc1ccccc1,0.164 (inactive)
18,CC1(C)CC(O)C(CCC(O)c2ccccc2)C(C)(C)N1 (stereo unspecified),2.64 (inactive)
19,CCOc1cc(C(=S)N2CCOCC2)ccc1O,0.0946 (inactive)
20,O=C(NCc1ccccn1)c1ccc2nc(-c3ccco3)c(-c3ccco3)nc2c1,3.06 (active)
21,O=C(OCCO)c1cc(Cl)c(C(=O)OCCO)cc1Cl,0.283 (inactive)

row,Structure (SMILES),B-score
1,O=C(COC(=O)CCc1c[nH]c(=O)[nH]1)Nc1ccccc1Cl,2.4 (active)
2,O=C(CN1CCOCC1)Nc1ccc(NC(=O)CN2CCOCC2)c(Cl)c1,-0.0117 (inactive)
3,Cc1cccn2c(=O)c3cc(C#N)c(=NC(=O)c4cccnc4)n(CC4CCCO4)c3nc12 (stereo unspecified),37.8 (active)
4,Cc1ccc(C(c2sc3nc(C)nn3c2O)N2CCN(c3ccccc3)CC2)cc1 (stereo unspecified),-0.274 (inactive)
5,CC(C)(C)c1ccc(NC(=O)NCc2ccco2)cc1,0.39 (inactive)
6,CCOC(=O)c1sc(NC(=O)C(CC)Sc2nccn2C)nc1C (stereo unspecified),0.459 (inactive)
7,CCOc1cc(N2CCOCC2)c(OCC)cc1NC(=O)COc1cccc2cccnc12,4.8 (active)
8,O=C(OCC(=O)c1cccs1)C1=COCCO1,-0.115 (inactive)
9,CCC(C)(C)n1nnnc1C(c1cccs1)N1CCN(Cc2ccccc2)CC1 (stereo unspecified),0.516 (inactive)
10,O=C(CC1NCCNC1=O)Nc1ccc(Oc2ccccc2)cc1 (stereo unspecified),1.02 (inactive)
11,COc1cc(OC)cc(C(=O)NCCSCc2ccco2)c1,-0.317 (inactive)
12,COCCNC(=O)C(c1ccc(C)o1)N(Cc1ccccc1)C(=O)Cn1nnc2ccccc21 (stereo unspecified),-0.295 (inactive)
13,Cn1c(=O)[nH]c(=O)c2c1nc(NCCCn1ccnc1)n2Cc1cccc(Br)c1,0.757 (inactive)
14,O=C(CC1Nc2ccccc2NC1=O)Nc1ccccc1 (stereo unspecified),3.46 (active)
15,O=C1c2ccccc2C(=O)N1CCc1nn[nH]n1,0.641 (inactive)
16,COc1ccc(C(=O)CSc2nccc(=O)[nH]2)cc1,1.27 (inactive)
17,CN1CCCC(OC(=O)COc2ccc(Br)cc2)C1 (stereo unspecified),2.29 (inactive)
18,Cc1nn(C(=O)c2ccoc2C)c(N)c1-c1ccccc1,0.366 (inactive)
19,CCOc1ccc(CN(Cc2ccco2)C(c2cccs2)c2nnnn2C(C)(C)C)cc1 (stereo unspecified),17.1 (active)
